Laboratory results from PubChem BioAssay (EPA / NIEHS).
The source made the active and inactive calls. The calls were made as follows: active = hit-call score of the fitted dose curve at least 0.9, where 1 is the maximum; inactive = score below 0.9.

How the values were obtained:
[1] = ATG_ISRE_CIS: Attagene CIS-FACTORIAL HepG2 Assay for human Interferon Regulatory Factor 1 (IRF1) binding to an Interferon-Stimulated Response Element (ISRE) (AID 2282948); conditions: HepG2 ISRE cis-reporter (Attagene), mRNA transcription readout; actives raise or lower the signal
In short: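 Transfected HepG2 (multiple reporter transcription units, cis elements) dosed 24 h. RNA → oligo(dT) RT → PCR → 6-FAM primer extension → HpaI → CE. DMSO = negative control/baseline.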

[2] = ATG_M_32_CIS: Attagene CIS-FACTORIAL HepG2 Assay for M32 Transcription Factor (Internal Marker) (AID 2282949); conditions: HepG2 Attagene cis-factorial M32 reporter, mRNA; actives raise or lower the signal;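 also: background control marker of the multiplexed CIS panel rather than a real target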
In short: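 Fluorescent capillary electrophoresis peaks of HpaI-digested, FAM-labelled RT-PCR reporter products give the signal. Source: transiently transfected human liver HepG2 cells, 24 h after chemical dosing; bidirectional fitting against DMSO.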

[3] = ATG_M_06_CIS: Attagene CIS-FACTORIAL HepG2 Assay for M06 Transcription Factor (Internal Marker) (AID 2282950); conditions: HepG2 Attagene CIS-FACTORIAL M06 internal marker reporter; actives raise or lower the signal
In short: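 Terse: HepG2, transient MRTU transfection (FuGene 6), 24 h dosing; total RNA, oligo(dT) RT, PCR, FAM label, HpaI cut, capillary electrophoresis; bidirectional fit vs DMSO baseline; background-control endpoint.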

[4] = target: Hypoxia-inducible factor 1-alpha (Homo sapiens) (UniProt Q16665); test: ATG_HIF1a_CIS: Attagene CIS-FACTORIAL HepG2 Assay for human Hypoxia Inducible Factor 1 (HIF1A) (AID 2282951); conditions: HepG2 Attagene cis-factorial HIF1a reporter transcription; actives raise or lower the signal
In short: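 Cis-element reporter constructs were transiently transfected into HepG2 cells, which were treated for 24 h; reporter RNA was reverse-transcribed, amplified, labelled and resolved by capillary electrophoresis.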

[5] = target: Hepatocyte nuclear factor 6 (Homo sapiens) (UniProt Q9UBC0); test: ATG_HNF6_CIS: Attagene CIS-FACTORIAL HepG2 Assay for human Hepatocyte Nuclear Factor 6 (HNF6) (AID 2282952); conditions: HepG2 Attagene cis-factorial HNF6 reporter transcription; actives raise or lower the signal
In short: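 Multiplexed mRNA reporter assay in transfected HepG2; 24 h dosing; RT-PCR plus capillary electrophoresis fluorescence; DMSO-referenced bidirectional curve fitting.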

[6] = target: Heat shock factor protein 1 (Homo sapiens) (UniProt Q00613); test: ATG_HSE_CIS: Attagene CIS-FACTORIAL HepG2 Assay for human Heat Shock Transcription Factor 1 (HSE) (AID 2282953); conditions: HepG2 HSE cis-reporter, Attagene RNA transcription; actives raise or lower the signal
In short: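 Read-out: fluorescence of reporter-specific RT-PCR fragments separated by capillary electrophoresis. HepG2 carrying transfected cis-element reporter units; 24 h dosing; activity fitted in both directions relative to DMSO baseline.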

[7] = ATG_MRE_CIS: Attagene CIS-FACTORIAL HepG2 Assay for human Metal Responsive Element (MRE) (AID 2282954); conditions: HepG2 MRE cis-reporter transcription, Attagene multiplex; actives raise or lower the signal
In short: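 HepG2 cells transiently transfected with cis-element-driven reporter units; mRNA measured 24 h after dosing. Reporter transcripts quantified by RT-PCR, FAM labelling, HpaI digestion and capillary electrophoresis; bidirectional fit versus DMSO.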

[8] = ATG_PBREM_CIS: Attagene CIS-FACTORIAL HepG2 Assay for human Phenobarbital-responsive Enhancer Module (PBREM) (AID 2282955); conditions: HepG2 PBREM cis-reporter, Attagene multiplexed transcription; actives raise or lower the signal
In short: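 Multiplexed cis-reporter readout in human hepatoma HepG2 cells; PBREM-regulated transcript quantified after 24 h exposure by fluorescent RT-PCR fragment analysis. Signal changes up or down fitted relative to DMSO.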

[9] = target: Paired box protein Pax-6 (Homo sapiens) (UniProt P26367); test: ATG_Pax6_CIS: Attagene CIS-FACTORIAL HepG2 Assay for human Paired Box 6 (PAX6) (AID 2282956); conditions: HepG2 CIS-FACTORIAL PAX6 reporter transcription, RNA readout; actives raise or lower the signal
In short: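 Transient MRTU transfection of HepG2 → compound exposure 24 h → TriZol RNA, oligo(dT) RT → PCR, 6-FAM primer extension, HpaI cut → capillary electrophoresis; activity fitted both directions against DMSO.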

[10] = ATG_PXRE_CIS: Attagene CIS-FACTORIAL HepG2 Assay for human Pregnane X Receptor Element (PXRE) (AID 2282957); conditions: HepG2 Attagene CIS-FACTORIAL PXRE reporter, mRNA; actives raise or lower the signal
In short: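 Cells: HepG2, transiently transfected reporter units under cis promoter control. Exposure: 24 h. Detection: reporter mRNA via RT-PCR/CE fluorescence; bidirectional fitting, DMSO-referenced.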

Measured: AC50

Hypoxia-inducible factor 1-alpha (Homo sapiens), sequence (Q16665 whole entry, looked up): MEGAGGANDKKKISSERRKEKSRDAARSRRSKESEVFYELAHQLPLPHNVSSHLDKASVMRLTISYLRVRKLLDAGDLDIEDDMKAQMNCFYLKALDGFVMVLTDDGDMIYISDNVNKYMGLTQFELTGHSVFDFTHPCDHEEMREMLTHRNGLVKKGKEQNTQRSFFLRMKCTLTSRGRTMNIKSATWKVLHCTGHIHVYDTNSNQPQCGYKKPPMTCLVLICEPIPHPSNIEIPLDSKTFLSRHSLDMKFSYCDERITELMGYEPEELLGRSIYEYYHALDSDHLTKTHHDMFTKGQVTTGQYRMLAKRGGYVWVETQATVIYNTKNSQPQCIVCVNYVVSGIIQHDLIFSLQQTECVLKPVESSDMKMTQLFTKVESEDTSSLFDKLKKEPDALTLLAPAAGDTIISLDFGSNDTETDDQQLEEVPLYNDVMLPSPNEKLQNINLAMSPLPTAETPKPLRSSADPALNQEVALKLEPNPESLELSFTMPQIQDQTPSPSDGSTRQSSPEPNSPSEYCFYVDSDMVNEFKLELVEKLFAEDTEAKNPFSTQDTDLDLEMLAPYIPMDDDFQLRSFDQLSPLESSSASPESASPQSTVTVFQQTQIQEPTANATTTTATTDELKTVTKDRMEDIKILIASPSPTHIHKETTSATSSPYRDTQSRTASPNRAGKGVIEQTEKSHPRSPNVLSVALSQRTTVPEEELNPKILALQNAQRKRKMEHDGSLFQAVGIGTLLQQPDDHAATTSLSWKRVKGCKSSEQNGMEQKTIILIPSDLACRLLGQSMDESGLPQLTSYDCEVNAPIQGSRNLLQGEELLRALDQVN
Heat shock factor protein 1 (Homo sapiens), sequence (Q00613 whole entry, looked up, the tested form may be a part): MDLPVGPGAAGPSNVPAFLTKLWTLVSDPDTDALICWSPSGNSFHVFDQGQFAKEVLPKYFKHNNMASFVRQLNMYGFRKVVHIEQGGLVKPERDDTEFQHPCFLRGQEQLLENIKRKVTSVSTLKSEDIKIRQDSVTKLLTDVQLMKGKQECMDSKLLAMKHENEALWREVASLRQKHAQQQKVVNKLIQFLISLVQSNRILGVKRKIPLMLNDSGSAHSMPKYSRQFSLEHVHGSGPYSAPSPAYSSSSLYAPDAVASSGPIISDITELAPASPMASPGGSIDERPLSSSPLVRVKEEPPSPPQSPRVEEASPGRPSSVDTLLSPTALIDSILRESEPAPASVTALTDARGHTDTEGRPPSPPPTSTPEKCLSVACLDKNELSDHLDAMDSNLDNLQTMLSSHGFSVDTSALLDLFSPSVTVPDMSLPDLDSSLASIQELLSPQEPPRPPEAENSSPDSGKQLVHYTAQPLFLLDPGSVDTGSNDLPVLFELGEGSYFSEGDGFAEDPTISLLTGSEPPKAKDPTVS
Paired box protein Pax-6 (Homo sapiens), sequence (P26367 whole entry, looked up): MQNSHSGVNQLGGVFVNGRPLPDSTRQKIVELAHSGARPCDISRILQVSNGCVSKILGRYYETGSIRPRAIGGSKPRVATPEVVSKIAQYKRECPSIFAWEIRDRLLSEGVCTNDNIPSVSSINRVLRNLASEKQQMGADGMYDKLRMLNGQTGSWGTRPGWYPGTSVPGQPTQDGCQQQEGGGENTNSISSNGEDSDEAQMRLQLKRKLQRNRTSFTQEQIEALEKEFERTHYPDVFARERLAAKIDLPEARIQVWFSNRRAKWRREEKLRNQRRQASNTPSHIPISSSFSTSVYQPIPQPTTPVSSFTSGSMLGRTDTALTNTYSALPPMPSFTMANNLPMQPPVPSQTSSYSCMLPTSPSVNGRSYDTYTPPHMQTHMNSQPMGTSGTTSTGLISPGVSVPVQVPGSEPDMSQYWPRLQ
Hepatocyte nuclear factor 6 (Homo sapiens), sequence (Q9UBC0 whole entry, looked up): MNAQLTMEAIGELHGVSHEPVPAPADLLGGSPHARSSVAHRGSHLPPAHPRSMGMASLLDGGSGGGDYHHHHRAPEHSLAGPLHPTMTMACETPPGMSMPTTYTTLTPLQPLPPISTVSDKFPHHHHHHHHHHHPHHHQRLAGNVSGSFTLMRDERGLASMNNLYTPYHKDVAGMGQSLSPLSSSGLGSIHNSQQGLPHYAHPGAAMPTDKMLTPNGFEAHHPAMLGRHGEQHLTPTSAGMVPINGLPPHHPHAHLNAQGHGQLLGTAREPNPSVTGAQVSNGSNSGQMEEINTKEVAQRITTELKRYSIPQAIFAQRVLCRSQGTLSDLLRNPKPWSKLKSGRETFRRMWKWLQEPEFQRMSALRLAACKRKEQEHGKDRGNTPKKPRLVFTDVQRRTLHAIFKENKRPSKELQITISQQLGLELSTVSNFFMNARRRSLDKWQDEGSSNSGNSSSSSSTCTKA

O=C(Nc1ccc2[nH]ccc2c1)c1cc2cc(F)ccc2n1Cc1cccc(F)c1
inactive: [2] | [3] | [4]
active: [1] 18.2 µM | [5] 18.3 µM | [6] 20.7 µM | [7] 11 µM | [8] 17.3 µM | [9] 13.9 µM | [10] 2.75 µM

ClCc1ccccn1
inactive: all assays above

O=c1[nH]c(=O)[nH]c(=O)[nH]1
inactive: all assays above

COc1ccc(C=O)cc1
inactive: all assays above

O=C(O)Cc1ccccc1
inactive: all assays above

O=S(=O)(c1ccc(Cl)cc1)c1ccc(Cl)cc1
active: [7] 101 µM | [10] 4.46 µM
inactive: all other assays above

OCC(O)CCl (stereo not drawn)
inactive: all assays above

CC(=O)[O][Hg][c]1ccccc1
active: [7] 5.86 µM | [10] 3.71 µM
inactive: all other assays above

CC(Br)C(=O)O (stereo not drawn)
inactive: all assays above

NC(=O)O
inactive: all assays above

CCOP(=S)(OCC)Oc1nc(Cl)c(Cl)cc1Cl
active: [1] 27.2 µM | [7] 100 µM | [10] 5.24 µM
inactive: all other assays above

ClCc1cccnc1
active: [7] 45.9 µM | [9] 75.4 µM
inactive: all other assays above

Clc1ccc(C2(Cn3cncn3)CC(Br)CO2)c(Cl)c1 (stereo not drawn)
active: [4] 26 µM | [6] 177 µM | [7] 145 µM | [8] 6.34 µM | [10] 1.23 µM
inactive: [1] | [2] | [3] | [5] | [9]

ClC1=C(Cl)[C@]2(Cl)[C@@H]3[C@@H](Cl)[C@@H](Cl)C[C@@H]3[C@@]1(Cl)C2(Cl)Cl
inactive: all assays above

ClCC(Cl)CCl
inactive: all assays above

C[C@H]1CCCC(=O)CCC/C=C/c2cc(O)cc(O)c2C(=O)O1
active: [1] 16.8 µM | [6] 23.7 µM | [7] 33.1 µM | [8] 5.35 µM | [10] 0.665 µM
inactive: [2] | [3] | [4] | [5]

COC(=O)c1sccc1S(=O)(=O)NC(=O)Nc1nc(C)nc(OC)n1
inactive: all assays above

COS(=O)(=O)c1ccc(C)cc1
not listed: [8]
inactive: all other assays above

O=P(O)(O)CN(CP(=O)(O)O)CP(=O)(O)O
not listed: [8]
inactive: all other assays above

CCCCC(CC)CO[N+](=O)[O-] (stereo not drawn)
active: [4] 4.37 µM | [5] 151 µM
not listed: [8]
inactive: all other assays above

ClC1=C(Cl)[C@]2(Cl)[C@H]3[C@H]([C@H]4C=C[C@H]3C4)[C@@]1(Cl)C2(Cl)Cl
active: [4] 4.66 µM | [7] 3.77 µM | [10] 1.6 µM
not listed: [9]
inactive: all other assays above

O=C(c1ccccc1)C(Cl)Cl
active: [1] 14.9 µM | [7] 26.7 µM | [9] 26.8 µM
not listed: [8]
inactive: all other assays above

CC(=[OH+])/C=C(/C)[O-].CC(=[OH+])/C=C(/C)[O-].CC(=[OH+])/C=C(/C)[O-].[Fe]
not listed: [8]
inactive: all other assays above
